Bioassay records deposited in PubChem BioAssay by National Center for Advancing Translational Sciences (NCATS).
Pol iota inh: blocks human DNA polymerase iota activity. Q9UNA4. Pol iota fluorescent replication assay, 10 min. Potency, µM (series often up to 115 µM), actives largely listed as inhibitors. actives 1% (n = 390,000)
Target sequence (Q9UNA4 whole entry, looked up): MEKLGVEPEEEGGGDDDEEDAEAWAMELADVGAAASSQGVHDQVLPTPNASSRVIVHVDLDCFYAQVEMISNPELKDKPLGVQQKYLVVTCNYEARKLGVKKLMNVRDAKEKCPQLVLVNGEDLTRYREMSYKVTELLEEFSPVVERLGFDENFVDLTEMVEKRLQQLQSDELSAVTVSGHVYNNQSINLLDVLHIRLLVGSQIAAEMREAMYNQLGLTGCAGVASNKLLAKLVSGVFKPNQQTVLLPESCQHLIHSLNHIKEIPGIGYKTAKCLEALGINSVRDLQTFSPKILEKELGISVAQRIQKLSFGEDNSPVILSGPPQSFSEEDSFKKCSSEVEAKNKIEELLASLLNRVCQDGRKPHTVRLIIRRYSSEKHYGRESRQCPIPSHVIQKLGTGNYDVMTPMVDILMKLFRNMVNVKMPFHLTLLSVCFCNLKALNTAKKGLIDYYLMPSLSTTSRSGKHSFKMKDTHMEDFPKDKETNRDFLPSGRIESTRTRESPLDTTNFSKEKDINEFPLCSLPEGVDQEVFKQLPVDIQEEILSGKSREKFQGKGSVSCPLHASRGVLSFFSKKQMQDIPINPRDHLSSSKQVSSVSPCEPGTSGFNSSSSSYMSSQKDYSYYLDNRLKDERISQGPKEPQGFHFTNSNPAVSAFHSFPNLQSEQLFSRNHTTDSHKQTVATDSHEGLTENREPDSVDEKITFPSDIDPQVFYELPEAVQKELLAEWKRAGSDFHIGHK
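Pol iota at 10 nM preincubated 15 min with compounds at room temperature; reaction started with fluorescent substrate, 50 nM final. Fluorescence read kinetically at 0 and 10 min; buffer-only wells as negative control.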
APE1 inh: APE1 (human) endonuclease inhibition; recombinant APE1, TAMRA/BHQ-2 abasic DNA cleavage fluorescence; Potency, µM (titrated, usually from 65.8 µM), usual class: inhibitors; actives 0.35% (n = 350,000); also: nearly all actives have a fitted effect of over 55% in size
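Step 1: APE1 (0.75 nM) with compound, 15 min RT. Step 2: add 50 nM fluorophore/quencher THF duplex. Step 3: three fluorescence reads 60 s apart (525/598 nm); read 3 minus read 1 = reaction progress.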
Pol kappa inh-1: blocks human DNA polymerase kappa activity | Q9UBT6 | purified Pol kappa, fluorescent DNA synthesis assay, 10 min | Potency, µM (titrated, usually from 107 µM), usual class: inhibitors | actives 0.53% (n = 400,000)
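Kinetic fluorescence readout at 0 and 10 min followed reaction start with substrate at 50 nM final. Beforehand, enzyme (10 nM Pol kappa) stood 15 min with compound at room temperature; buffer-only wells were negative controls.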
Pol beta inh: DNA polymerase beta (human) inhibition; Pol beta primer extension/strand displacement, fluorescence kinetic; Potency, µM (series often up to 114 µM), usual class: inhibitors; AID 485314; P06746; actives 1.3% (n = 340,000)
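Homogeneous kinetic assay of primer extension and strand displacement by 10 nM Pol beta, preincubated 15 min at room temperature with compound before 50 nM substrate (final) was added. Read at 0 and 10 min; four-parameter Hill fit.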
Pol eta inh-1: inhibitors of human DNA polymerase eta. recombinant Pol eta, fluorescent DNA replication assay. actives 1.2% (n = 390,000). Potency, µM (titrated, usually from 114 µM), usual class: inhibitors
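Pol eta (10 nM) was preincubated with compounds for 15 min at room temperature, after which fluorescent replication substrate (50 nM final) was added to start the reaction. Fluorescence was read kinetically at 0 and 10 min.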
GLS inhibitor: inhibitors of human glutaminase (GLS); GLS enzymatic activity, qHTS titration; actives 0.21% (n = 410,000); Potency, µM (series often up to 45.5 µM), most hits filed as inhibitors; O94925; AID 624170
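Assay buffer: 45 mM KH2PO4 pH 8.2, 0.02% Tween-20. hKGA acts on L-glutamine (1 mM solution added); product glutamate is reported by an oxidase/peroxidase Amplex Red coupling, with fluorescence taken at baseline and 30 min.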
GALK confirm: confirmation of human galactokinase (GALK) inhibitors. purified GALK, Kinase-Glo ATP depletion luminescence. shares compounds with Pol eta inh-1. actives 70% (n = 150). Potency, µM (top dose mostly 115 µM), most hits filed as inhibitors. AID 2015
Redox cycling: redox cycling activity in phenol red-HRP assay; actives 40% (n = 150); Potency, µM (top dose mostly 115 µM), hits mostly inhibitors; AID 2035; shares compounds with Pol eta inh-1; Phenol red-HRP H2O2 redox cycling, absorbance 600 nm
HEK293 tox: reduces HEK-293 cell viability in GALK counter-screen; shares compounds with Pol eta inh-1; HEK-293 viability, ATP luminescence (CellTiter-Glo), 24/48 h; Potency, µM (highest dose often 46.1 µM), hits mostly inhibitors; actives 10% (n = 170); AID 2547
Pol kappa inh-2: Pol kappa (human) inhibition, cherry-pick confirmation; AID 720501; shares compounds with Pol eta inh-1; purified Pol-kappa, fluorescent strand-displacement substrate; actives 76% (n = 920); Potency, µM, most hits filed as inhibitors
Pol eta inh-2: Pol eta (human) inhibition, cherry-pick confirmation; shares compounds with Pol eta inh-1; Pol eta primer extension, TAMRA/BHQ fluorescence, 10 min; Potency, µM, most hits filed as inhibitors; actives 64% (n = 2,600); AID 720502
Numbers stand for hits; [ ] = dose if it differs, or a comment. A selection: hits, their analogues and other compounds. The true share with any hit is near 2.4%. Calls follow the shape of the dose curve; as a rule, active = well fitted curve in the direction sought with a large enough effect; inconclusive = small, poorly fitted or top-dose-only effect, or another doubt; inactive = no such curve, though single readings can be large; an effect the other way counts as inactive or inconclusive.

How did COC(=O)CSc1nc2nc(-c3cccs3)cc(C(F)(F)F)c2c(=O)[nH]1 do in these assays?
Pol iota inh: inactive; APE1 inh: inactive; Pol kappa inh-1: inactive; Pol beta inh: inactive; Pol eta inh-1: inactive; GLS inhibitor: inactive

Results for O=C(O)c1c2c(nc3ccc(S(=O)(=O)N4CCC(C(=O)NC5CCCCCC5)CC4)cc13)CCCC2 ?
Pol iota inh: inconclusive; APE1 inh: inconclusive; Pol kappa inh-1: 79µM; Pol beta inh: 40µM; Pol eta inh-1: 20µM; GLS inhibitor: inactive; Pol eta inh-2: inconclusive

How did Cc1ccc(C)n1-c1nc(=S)[nH][nH]1 do in these assays?
Pol iota inh: inconclusive; APE1 inh: inactive; Pol kappa inh-1: 28µM; Pol beta inh: inactive; Pol eta inh-1: 45µM; GLS inhibitor: inconclusive; Pol eta inh-2: 76

How did COc1ccc(Cl)cc1NC(=O)c1c(NCc2ccc(C)o2)sc2c1CCCCC2 do in these assays?
Pol iota inh: inconclusive; Pol kappa inh-1: inactive; Pol beta inh: inactive; Pol eta inh-1: inconclusive; GLS inhibitor: inconclusive; Pol kappa inh-2: inconclusive; Pol eta inh-2: inconclusive

What do the screens show for `CCS(=O)(=O)C1=NSC2=NC(=O)/C(=C\c3ccc(OS(=O)(=O)c4ccccc4)c(OC)c3)C(=N)N21`?
Pol iota inh: inactive; APE1 inh: inactive; Pol kappa inh-1: inactive; Pol beta inh: inconclusive; Pol eta inh-1: 40µM; GLS inhibitor: inactive; GALK confirm: 47µM; Redox cycling: inactive; HEK293 tox: inactive

Results for COc1cc(/C=C2\C(=N)N3N=C(S(C)(=O)=O)SC3=NC2=O)ccc1OS(=O)(=O)c1ccccc1 ?
APE1 inh: inactive; Pol beta inh: inconclusive; GALK confirm: 38µM; Redox cycling: inactive; HEK293 tox: inactive

Results for CCC(CC)C(=O)Nc1cccc(-c2nc3ccccc3o2)c1 ?
Pol iota inh: inactive; APE1 inh: inactive; Pol kappa inh-1: inactive; Pol beta inh: inactive; Pol eta inh-1: inactive; GLS inhibitor: inactive

Results for NC1=NC(=O)/C(=C/c2cccs2)S1 ?
Pol iota inh: inactive; APE1 inh: inactive; Pol kappa inh-1: inactive; Pol beta inh: inactive; Pol eta inh-1: inactive; GLS inhibitor: inactive

What do the screens show for `COc1ccc2nc(C)cc(N/N=C/c3ccc(F)cc3)c2c1`?
Pol iota inh: inactive; APE1 inh: inactive; Pol kappa inh-1: inactive; Pol beta inh: inactive; Pol eta inh-1: inactive; GLS inhibitor: inactive

How did O=[n+]1c2c(n([O-])c3cc(F)c(N4CCCC4)cc31)CCC2 do in these assays?
Pol iota inh: inconclusive; Pol kappa inh-1: inconclusive; Pol eta inh-1: inconclusive; GLS inhibitor: inactive; Pol eta inh-2: inconclusive

Results for CCc1ccc2oc(C(=O)Nc3cccnc3)c(C)c2c1 ?
Pol iota inh: inactive; APE1 inh: inactive; Pol kappa inh-1: inactive; Pol beta inh: inactive; Pol eta inh-1: inactive; GLS inhibitor: inactive

What do the screens show for `Nc1cc2c(cc1[N+](=O)[O-])OCO2`?
Pol iota inh: inconclusive; APE1 inh: inconclusive; Pol kappa inh-1: inconclusive; Pol beta inh: 28µM; Pol eta inh-1: 45µM; GLS inhibitor: inactive; Pol eta inh-2: inconclusive

What do the screens show for `O=C1c2ccccc2C(=O)N1/N=C/c1ccc(O)c(O)c1`?
Pol iota inh: inconclusive; APE1 inh: inconclusive; Pol kappa inh-1: inconclusive; Pol beta inh: inconclusive; Pol eta inh-1: inconclusive; GLS inhibitor: 2.5µM; Pol eta inh-2: 60

How did O=C(CCCn1c(=O)c2sccc2n(CC(=O)NCc2ccco2)c1=O)NCc1ccco1 do in these assays?
Pol iota inh: inconclusive; APE1 inh: inactive; Pol kappa inh-1: inactive; Pol beta inh: inactive; Pol eta inh-1: 79.4µM; GLS inhibitor: inactive; Pol eta inh-2: inconclusive

Results for O=S(=O)(Nc1nc(-c2ccco2)c(-c2ccco2)s1)c1ccc(F)cc1F ?
Pol eta inh-1: 28µM; GLS inhibitor: inactive; Pol kappa inh-2: inconclusive; Pol eta inh-2: inconclusive

Results for O=C(O)CCCNc1cc(N2CCN(C3CCCCC3)CC2)c2noc3c2c1C(=O)c1ccccc1-3 ?
Pol iota inh: inconclusive; Pol kappa inh-1: inconclusive; Pol beta inh: 20µM; Pol eta inh-1: inactive; GLS inhibitor: inactive; Pol eta inh-2: inconclusive

How did O=C(NCC1CCCO1)c1ccccc1NS(=O)(=O)c1ccc(F)cc1 (stereo unspecified) do in these assays?
Pol iota inh: inactive; APE1 inh: inactive; Pol kappa inh-1: inactive; Pol eta inh-1: inactive; GLS inhibitor: inactive

Results for CCC1=NN2C(=N)/C(=C/c3ccc(OS(=O)(=O)c4ccc(C)cc4)c(OC)c3)C(=O)N=C2S1 ?
Pol iota inh: inconclusive; APE1 inh: inactive; Pol kappa inh-1: inactive; Pol beta inh: inconclusive; Pol eta inh-1: inconclusive; GLS inhibitor: inactive; Pol eta inh-2: inconclusive

Results for O=C(NCc1ccccc1)c1ccc2c(=O)[nH]c3c(C(=O)NCC4CCCO4)sc(=S)n3c2c1 (stereo unspecified) ?
Pol iota inh: inactive; APE1 inh: inactive; Pol kappa inh-1: inactive; Pol beta inh: inconclusive; Pol eta inh-1: inconclusive; GLS inhibitor: inactive; Pol eta inh-2: inconclusive

Results for O=C(N/N=C/c1cc(Br)c(O)c(Br)c1O)c1ccc2c(c1)OCCO2 ?
Pol iota inh: inconclusive; APE1 inh: inactive; Pol kappa inh-1: inactive; Pol beta inh: 39.8µM; Pol eta inh-1: inconclusive; GLS inhibitor: inactive; Pol kappa inh-2: 33.6; Pol eta inh-2: inconclusive

Results for N#Cc1nc(NCCCCO)nc(Nc2ccccc2)n1 ?
APE1 inh: inactive
